Substitutions are numbered along the chain they refer to.

Common to all, as to test: PBM; 200 nM protein, PBS
What all share (conditions): dsDNA, one strand shown

For assay [1], the target named is HOXB4 (Homo sapiens, UniProt P17483 148-234).
Assay [2] has as its target T1, VENTX (Homo sapiens, UniProt O95231 78-163, R121Q).
T1 sequence: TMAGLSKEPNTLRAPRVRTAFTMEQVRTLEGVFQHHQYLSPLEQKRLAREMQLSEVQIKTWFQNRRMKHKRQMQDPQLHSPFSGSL

Assay [3] deals with HOXA4 (Homo sapiens, UniProt Q00056 201-287, W262R).
The next assay has as its target ALX4 (Homo sapiens, UniProt Q9H161 200-286).
The target in assay [4] is T2, PAX4 (Homo sapiens, UniProt O43316 9-242, R200K).
T2 sequence: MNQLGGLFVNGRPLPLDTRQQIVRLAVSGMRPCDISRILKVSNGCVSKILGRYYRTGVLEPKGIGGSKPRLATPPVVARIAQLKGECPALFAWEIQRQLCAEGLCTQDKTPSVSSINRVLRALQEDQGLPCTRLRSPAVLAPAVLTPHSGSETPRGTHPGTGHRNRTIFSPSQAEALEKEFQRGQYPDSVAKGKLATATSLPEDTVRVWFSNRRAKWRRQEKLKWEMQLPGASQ

Assay [5] has as its target PRRX1 (Homo sapiens, UniProt P54821 80-166, F113S).
Assay [6] addresses T3, VENTX (Homo sapiens, UniProt O95231 78-163, Y115F).
T3 sequence: T1 sequence with Y38F, Q44R

In the next assay the target is HOXA2 (Homo sapiens, UniProt O43364 129-215, R185T).
Assay [7] concerns the target HOXA4 (Homo sapiens, UniProt Q00056 201-287, R217L).
Assay [8] has as its target HOXB4 (Homo sapiens, UniProt P17483 148-234, V174I).
Assay [9] has as its target T4, PAX4 (Homo sapiens, UniProt O43316 9-242, R200Q).
T4 sequence: T2 sequence with K192Q

Assay [10] deals with T5, PAX4 (Homo sapiens, UniProt O43316 9-242, F177V).
T5 sequence: T2 sequence with F169V, K192R

The target in assay [11] is HOXA4 (Homo sapiens, UniProt Q00056 201-287).
The target in assay [12] is MSX2 (Homo sapiens, UniProt P35548 130-214).
The target in assay [13] is T6, PAX4 (Homo sapiens, UniProt O43316 9-242, F177Y).
T6 sequence: T2 sequence with F169Y, K192R

The target of assay [14] is MSX2 (Homo sapiens, UniProt P35548 130-214, F161Y).
In assay [15] the target is VAX1 (Homo sapiens, UniProt Q5SQQ9 86-172, T142I).
Assay [16] concerns the target HOXA4 (Homo sapiens, UniProt Q00056 201-287, W262F).
The target in assay [17] is PRRX1 (Homo sapiens, UniProt P54821 80-166).
Assay [18] addresses VAX1 (Homo sapiens, UniProt Q5SQQ9 86-172, K157R).

HOXA4 (Homo sapiens, UniProt Q00056 201-287), sequence (Q00056 201-287): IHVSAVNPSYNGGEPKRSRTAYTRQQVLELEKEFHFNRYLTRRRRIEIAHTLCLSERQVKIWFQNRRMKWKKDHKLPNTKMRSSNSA
VAX1 (Homo sapiens, UniProt Q5SQQ9 86-172, K157R), sequence (Q5SQQ9 86-172 K157R): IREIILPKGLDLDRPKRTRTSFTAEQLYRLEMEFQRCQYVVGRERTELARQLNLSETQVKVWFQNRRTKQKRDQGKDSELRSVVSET
MSX2 (Homo sapiens, UniProt P35548 130-214), sequence (P35548 130-214): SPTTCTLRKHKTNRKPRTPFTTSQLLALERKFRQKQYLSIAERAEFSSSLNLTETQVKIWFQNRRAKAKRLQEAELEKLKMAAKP
HOXA4 (Homo sapiens, UniProt Q00056 201-287, W262R), sequence (Q00056 201-287 W262R): as the sequence (Q00056 201-287) above, with W62R counted along it
HOXA4 (Homo sapiens, UniProt Q00056 201-287, W262F), sequence (Q00056 201-287 W262F): as the sequence (Q00056 201-287) above, with W62F counted along it
PRRX1 (Homo sapiens, UniProt P54821 80-166), sequence (P54821 80-166): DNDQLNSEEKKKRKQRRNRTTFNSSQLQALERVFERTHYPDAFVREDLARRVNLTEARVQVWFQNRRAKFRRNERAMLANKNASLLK
HOXA2, sequence (O43364 129-215 R185T): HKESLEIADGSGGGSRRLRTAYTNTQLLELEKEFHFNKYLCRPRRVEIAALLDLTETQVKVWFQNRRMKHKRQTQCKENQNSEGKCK
HOXB4 (Homo sapiens, UniProt P17483 148-234, V174I), sequence (P17483 148-234 V174I): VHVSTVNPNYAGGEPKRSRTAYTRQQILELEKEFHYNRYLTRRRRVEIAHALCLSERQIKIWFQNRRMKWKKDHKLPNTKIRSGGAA
HOXB4 (Homo sapiens, UniProt P17483 148-234), sequence (P17483 148-234): as the sequence (P17483 148-234 V174I) above, with I27V counted along it
VAX1 (Homo sapiens, UniProt Q5SQQ9 86-172, T142I), sequence (Q5SQQ9 86-172 T142I): as the sequence (Q5SQQ9 86-172 K157R) above, with T57I, R72K counted along it
PRRX1 (Homo sapiens, UniProt P54821 80-166, F113S), sequence (P54821 80-166 F113S): as the sequence (P54821 80-166) above, with F34S counted along it
HOXA4 (Homo sapiens, UniProt Q00056 201-287, R217L), sequence (Q00056 201-287 R217L): as the sequence (Q00056 201-287) above, with R17L counted along it
MSX2 (Homo sapiens, UniProt P35548 130-214, F161Y), sequence (P35548 130-214 F161Y): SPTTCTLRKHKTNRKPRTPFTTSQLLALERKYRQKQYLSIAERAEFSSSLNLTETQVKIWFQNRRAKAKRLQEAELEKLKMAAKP
ALX4, sequence (Q9H161 200-286): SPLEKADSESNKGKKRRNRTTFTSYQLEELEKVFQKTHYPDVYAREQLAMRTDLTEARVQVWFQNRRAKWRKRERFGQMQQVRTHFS

With CTAATTAG, the binding signal is 13.6 upbm affinity estimate (log intensity, higher = more binding, comparable within an allelic series) with HOXB4 [1]; 13 upbm affinity estimate (log intensity, higher = more binding, comparable within an allelic series) in the assay with VENTX [2]; 10.8 upbm affinity estimate (log intensity, higher = more binding, comparable within an allelic series) with HOXA4 [3]; 14.7 upbm affinity estimate (log intensity, higher = more binding, comparable within an allelic series) with ALX4; 12.5 upbm affinity estimate (log intensity, higher = more binding, comparable within an allelic series) in the assay with PAX4 [4]; 12 upbm affinity estimate (log intensity, higher = more binding, comparable within an allelic series) in the assay with PRRX1 [5]. Besides, the binding signal in the assay with VENTX [6] was 12.8 upbm affinity estimate (log intensity, higher = more binding, comparable within an allelic series); with HOXA2 it was 14.2 upbm affinity estimate (log intensity, higher = more binding, comparable within an allelic series); with HOXA4 [7], 12.6 upbm affinity estimate (log intensity, higher = more binding, comparable within an allelic series); with HOXB4 [8], 14.2 upbm affinity estimate (log intensity, higher = more binding, comparable within an allelic series); with PAX4 [9], 13.1 upbm affinity estimate (log intensity, higher = more binding, comparable within an allelic series); in the assay with PAX4 [10], 11.2 upbm affinity estimate (log intensity, higher = more binding, comparable within an allelic series). Further, the binding signal with HOXA4 [11] is 14.2 upbm affinity estimate (log intensity, higher = more binding, comparable within an allelic series); in the assay with MSX2 [12], 14.2 upbm affinity estimate (log intensity, higher = more binding, comparable within an allelic series); in the assay with PAX4 [13], 11.8 upbm affinity estimate (log intensity, higher = more binding, comparable within an allelic series); with MSX2 [14] it was 13.9 upbm affinity estimate (log intensity, higher = more binding, comparable within an allelic series); with VAX1 [15], 14.1 upbm affinity estimate (log intensity, higher = more binding, comparable within an allelic series); in the assay with HOXA4 [16], 12.6 upbm affinity estimate (log intensity, higher = more binding, comparable within an allelic series). In addition, the binding signal with PRRX1 [17] is 13.7 upbm affinity estimate (log intensity, higher = more binding, comparable within an allelic series); with VAX1 [18] it was 14.3 upbm affinity estimate (log intensity, higher = more binding, comparable within an allelic series).

ATTAATAG: the binding signal with HOXB4 [1] is 13 upbm affinity estimate (log intensity, higher = more binding, comparable within an allelic series); in the assay with VENTX [2] it was 11.7 upbm affinity estimate (log intensity, higher = more binding, comparable within an allelic series); with HOXA4 [3], 10.6 upbm affinity estimate (log intensity, higher = more binding, comparable within an allelic series); with HOXA4 [7] it was 12 upbm affinity estimate (log intensity, higher = more binding, comparable within an allelic series); with HOXB4 [8] it was 13.7 upbm affinity estimate (log intensity, higher = more binding, comparable within an allelic series); with HOXA4 [11] it was 13.6 upbm affinity estimate (log intensity, higher = more binding, comparable within an allelic series). Besides, the binding signal was 12.5 upbm affinity estimate (log intensity, higher = more binding, comparable within an allelic series) in the assay with VAX1 [15]; 11.3 upbm affinity estimate (log intensity, higher = more binding, comparable within an allelic series) in the assay with HOXA4 [16]; 12.4 upbm affinity estimate (log intensity, higher = more binding, comparable within an allelic series) in the assay with VAX1 [18].

For the sequence CAATTACC, the binding signal with HOXB4 [1] is 13 upbm affinity estimate (log intensity, higher = more binding, comparable within an allelic series); in the assay with VENTX [2] it was 11.7 upbm affinity estimate (log intensity, higher = more binding, comparable within an allelic series); in the assay with ALX4, 13.9 upbm affinity estimate (log intensity, higher = more binding, comparable within an allelic series); with PRRX1 [5], 10.9 upbm affinity estimate (log intensity, higher = more binding, comparable within an allelic series); with VENTX [6], 11.5 upbm affinity estimate (log intensity, higher = more binding, comparable within an allelic series); with HOXA2 it was 12.6 upbm affinity estimate (log intensity, higher = more binding, comparable within an allelic series). For the same sequence, the binding signal with HOXA4 [7] was 11.9 upbm affinity estimate (log intensity, higher = more binding, comparable within an allelic series); with HOXB4 [8], 13.7 upbm affinity estimate (log intensity, higher = more binding, comparable within an allelic series); with MSX2 [12], 13.8 upbm affinity estimate (log intensity, higher = more binding, comparable within an allelic series); in the assay with MSX2 [14] it was 13.5 upbm affinity estimate (log intensity, higher = more binding, comparable within an allelic series); with VAX1 [15], 12.5 upbm affinity estimate (log intensity, higher = more binding, comparable within an allelic series); in the assay with PRRX1 [17], 13.3 upbm affinity estimate (log intensity, higher = more binding, comparable within an allelic series). Further, the binding signal in the assay with VAX1 [18] is 12.5 upbm affinity estimate (log intensity, higher = more binding, comparable within an allelic series).

Regarding ACTAATTA, the binding signal in the assay with HOXB4 [1] is 13.5 upbm affinity estimate (log intensity, higher = more binding, comparable within an allelic series); with VENTX [2] it was 12.8 upbm affinity estimate (log intensity, higher = more binding, comparable within an allelic series); with HOXA4 [3] it was 10.9 upbm affinity estimate (log intensity, higher = more binding, comparable within an allelic series); with ALX4, 14.4 upbm affinity estimate (log intensity, higher = more binding, comparable within an allelic series); in the assay with PAX4 [4], 12.2 upbm affinity estimate (log intensity, higher = more binding, comparable within an allelic series); in the assay with PRRX1 [5], 12 upbm affinity estimate (log intensity, higher = more binding, comparable within an allelic series). Moreover, the binding signal is 12.6 upbm affinity estimate (log intensity, higher = more binding, comparable within an allelic series) with VENTX [6]; 14 upbm affinity estimate (log intensity, higher = more binding, comparable within an allelic series) in the assay with HOXA2; 12.9 upbm affinity estimate (log intensity, higher = more binding, comparable within an allelic series) in the assay with HOXA4 [7]; 14.2 upbm affinity estimate (log intensity, higher = more binding, comparable within an allelic series) in the assay with HOXB4 [8]; 12.7 upbm affinity estimate (log intensity, higher = more binding, comparable within an allelic series) in the assay with PAX4 [9]; 10.8 upbm affinity estimate (log intensity, higher = more binding, comparable within an allelic series) with PAX4 [10]. Besides, the binding signal in the assay with HOXA4 [11] is 14.2 upbm affinity estimate (log intensity, higher = more binding, comparable within an allelic series); with MSX2 [12], 14.1 upbm affinity estimate (log intensity, higher = more binding, comparable within an allelic series); with PAX4 [13], 11.4 upbm affinity estimate (log intensity, higher = more binding, comparable within an allelic series); with MSX2 [14], 13.8 upbm affinity estimate (log intensity, higher = more binding, comparable within an allelic series); with VAX1 [15] it was 14.1 upbm affinity estimate (log intensity, higher = more binding, comparable within an allelic series); with HOXA4 [16], 12.8 upbm affinity estimate (log intensity, higher = more binding, comparable within an allelic series). In addition, the binding signal with PRRX1 [17] was 13.7 upbm affinity estimate (log intensity, higher = more binding, comparable within an allelic series); with VAX1 [18], 14.2 upbm affinity estimate (log intensity, higher = more binding, comparable within an allelic series).

Turning to ACCAATTA, the binding signal with VENTX [2] is 12.2 upbm affinity estimate (log intensity, higher = more binding, comparable within an allelic series); with ALX4 it was 14.2 upbm affinity estimate (log intensity, higher = more binding, comparable within an allelic series); in the assay with PAX4 [4] it was 11.6 upbm affinity estimate (log intensity, higher = more binding, comparable within an allelic series); with PRRX1 [5], 11.5 upbm affinity estimate (log intensity, higher = more binding, comparable within an allelic series); with VENTX [6], 11.8 upbm affinity estimate (log intensity, higher = more binding, comparable within an allelic series); with HOXA2, 12.8 upbm affinity estimate (log intensity, higher = more binding, comparable within an allelic series). Further, the binding signal in the assay with HOXB4 [8] is 13.6 upbm affinity estimate (log intensity, higher = more binding, comparable within an allelic series); with PAX4 [9] it was 12.1 upbm affinity estimate (log intensity, higher = more binding, comparable within an allelic series); with PAX4 [10], 10.5 upbm affinity estimate (log intensity, higher = more binding, comparable within an allelic series); with MSX2 [12], 14.2 upbm affinity estimate (log intensity, higher = more binding, comparable within an allelic series); with PAX4 [13], 10.8 upbm affinity estimate (log intensity, higher = more binding, comparable within an allelic series); with MSX2 [14], 13.8 upbm affinity estimate (log intensity, higher = more binding, comparable within an allelic series). The binding signal with VAX1 [15] was 12.4 upbm affinity estimate (log intensity, higher = more binding, comparable within an allelic series); with PRRX1 [17], 13.6 upbm affinity estimate (log intensity, higher = more binding, comparable within an allelic series); in the assay with VAX1 [18], 12.7 upbm affinity estimate (log intensity, higher = more binding, comparable within an allelic series).
